Fluor 339 460: intrinsic fluorescence of library compounds, ex339/em460 – biochemical, MLSMR library, data from DPM-DC assay, artefact control, profiling panel; compound autofluorescence, ex339/em460 nm, NADH buffer; stronger effect = higher value; 1 = no-compound wells, NADH background; fluorescence fold increase at 10 µM; hit rate 5.5% among 65,000; AID 709, 2007;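 active = at 10 µM, mean starting fluorescence two-fold or more over control wells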;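 also: signal is the first read of a kinetic run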
Spn DPM-DC inh: S. pneumoniae DPM-DC inhibitors, primary screen, biochemical, PK/LDH-coupled NADH fluorescence. hit rate 0.49% among 65,000. purified DPM-DC. calls only at 10 µM. AID 556, 2006;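 active = the 320 compounds with the highest percent inhibition in the single-dose primary screen, excluding strongly autofluorescent ones, cut at about 32% in these data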;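 also: kinetic rate of NADH fluorescence loss reporting ADP formed by the decarboxylase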
NADH coupling: inhibitors of PK/LDH coupling enzymes, profiling panel, artefact control, biochemical, MLSMR library; coupled PK/LDH NADH assays, four targets; hit rate 0.02% among 65,000; AID 774, 2007; IC50, µM (doses to about 10 µM), for inactives: at the highest dose inhibition;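 active = single-dose screening hits from any of four coupled enzyme assays that gave an IC50 when retested across doses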;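 also: the DPM-DC format reads NADH fluorescence rather than 340 nm absorbance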
Spn MK inh: S. pneumoniae MK inhibitors, primary screen, biochemical, PK/LDH-coupled NADH absorbance; inhibition, % at 10 µM; hit rate 0.48% among 65,000; purified MK, PK/LDH-coupled NADH absorbance 340 nm; mevalonate kinase [Streptococcus pneumoniae D39]; AID 555, 2006;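 active = ranked among the strongest by inhibition in the single 10 µM screen, a fixed top-ranked set picked for dose follow-up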
Abs 340nm: compound light absorbance at 340 nm, profiling panel, artefact control, biochemical, MLSMR library, data from PS, PMK, MK assays. compound absorbance at 340 nm, fold over control. fold change at 10 µM. 65,000 tested, under 10 active;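 active = at 10 µM dose, initial 340 nm absorbance at least 2 fold that of control wells; inactive = change under 2 fold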;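 also: initial absorbance extrapolated from kinetic A340 decline of NADH oxidation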
Spn PMK inh: S. pneumoniae PMK inhibitors, primary screen, biochemical, mevalonate pathway, pilot trial included | phosphomevalonate kinase (Streptococcus pneumoniae D39) | purified PMK, PK/LDH-coupled NADH absorbance 340 nm | inhibition, % at 10 µM | hit rate 0.49% among 65,000;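 active = top-ranked compounds by inhibition in the single 10 µM screen, taking a fixed number of the strongest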;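 also: 0% = full reaction with DMSO carrier and 100% = background rate without enzyme reaction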
Numbers without * were called inactive; i = inactive; x = not tested or not shown; + = active, no number. In the library only some 6.5% were active in any assay of this set; here they are far more common.

SMILES	Fluor 339 460	Spn DPM-DC inh	NADH coupling	Spn MK inh	Abs 340nm	Spn PMK inh
CN(C)CCCNc1oc(-c2cccc(Cl)c2)nc1C#N	3.91*	x	12.0%	10.0	1.02	13.0
COC(=O)c1sc2cnccc2c1N	5.06*	x	7.0%	1.0	1.04	12.0
Cc1ccc(S(=O)(=O)N2CCCCC2)cc1C(=O)Nc1ncn[nH]1	1.08	i	3.0%	0.0	1.01	9.0
O=S(=O)(NCc1ccccc1)c1ccc(S(=O)(=O)N(Cc2ccccn2)Cc2ccco2)cc1	1.07	i	4.0%	0.0	1.04	12.0
CC(C)(C)NC(=O)c1ccc2c(c1)N(CC(=O)N1CCN(c3ccc(F)cc3)CC1)C(=O)C(C)(C)O2	0.95	i	10.0%	6.0	0.97	21.0
O=C(NCc1ccco1)c1c[nH]c2ccc(S(=O)(=O)N3CCOCC3)cc2c1=O	2.11*	x	8.0%	0.0	1.08	15.0
Cn1nc(-c2ccc(Cl)cc2)c2cc(C(=O)N3CCOCC3)sc21	1.26	i	11.0%	6.0	1.09	21.0
COc1ccc2c(c1)CCc1c(C(=O)N3CCCCCC3)noc1-2	1.11	i	5.0%	0.0	1.01	16.0
CC(C)c1cc(C(=O)Nc2ccc3c(c2)OCO3)no1	1.04	i	2.0%	3.0	1.04	4.0
O=C(c1cc2ccccc2oc1=O)N1CCCN(C(=O)c2cc3ccccc3oc2=O)CC1	1.42	i	5.0%	0.0	1.06	16.0
CC(C)OC(=O)CC(=O)CSc1nc2c(cc1C#N)CCCC2	3.74*	x	7.0%	6.0	1.02	8.0
N#Cc1nc(-c2cccs2)oc1NCc1ccccc1Cl	2.37*	x	4.0%	2.0	1.03	6.0
O=C(NC1CCCC1)C(c1ccco1)N(Cc1ccccc1)C(=O)c1csnn1 (stereo not drawn)	1.03	i	3.0%	0.0	0.99	13.0
CS(=O)(=O)N(CC(=O)N1CCN(Cc2ccccc2)CC1)C1CCCCC1	1.1	i	8.0%	17.0	1.05	0.0
CC(C)(O)P(C)(=O)c1ccccc1 (stereo not drawn)	0.5	+	23.0%	7.0	0.99	14.0
Cc1ccc(Cl)cc1N1CCN(CC(=O)Nc2ccc3[nH]c(=O)[nH]c3c2)CC1	1.12	i	4.0%	7.0	1.01	6.0
C=CCNc1nc(N2CCCCC2)c(C#N)c2c1CN(Cc1ccccc1)CC2	1.4	i	6.0%	10.0	1.04	0.0
Cn1c2ccccc2c2c(C(=O)NCc3ccco3)cn(C3CCCCC3)c(=O)c21	2.11*	x	11.0%	7.0	1.05	15.0
CC(C)OCCCn1c(=NC(=O)c2ccncc2)c(C#N)cc2c(=O)n3ccccc3nc21	3.59*	x	8.0%	3.0	1.05	12.0
CC(=O)COc1ccc2c3c(c(=O)oc2c1)CCCC3	3.9*	x	4.0%	2.0	1.02	5.0
CC(=O)Nc1ccc2c(c1)C(=O)N(C1CCCCC1)C2=O	3.84*	x	8.0%	7.0	1.04	9.0
CC(C)(C)NC(=O)CN(C(=O)CS(=O)CC(=O)Nc1ccc(F)cc1)c1ccc(Cl)cc1 (stereo not drawn)	0.99	i	3.0%	4.0	0.98	13.0
N#Cc1cc2c(nc1SCc1nc3ccccc3[nH]1)CCC2	2.07*	i	16.0%	10.0	1.02	13.0
Cc1ccc(-c2csc3n[nH]c(=S)n23)cc1	1.04	i	31.0%	88.0*	1.02	2.0
COC(=O)c1cn(-c2ccccc2)nc1C(=O)OC	1.03	i	5.0%	2.0	0.97	19.0*
SMILES	Fluor 339 460	Spn DPM-DC inh	NADH coupling	Spn MK inh	Abs 340nm	Spn PMK inh
COc1ccc(-c2ccc(-c3nnc(Cc4ccc(OC)c(OC)c4)o3)cc2)cc1	2.58*	i	7.0%	4.0	1.05	6.0
Nc1nc2n(n1)C(c1cccs1)CC(c1ccc(F)cc1)N2 (stereo not drawn)	1.14	i	2.0%	1.0	1	6.0
CCCCOC(=O)n1c(SCC(=O)N(CC)CC)nc2ccccc21	1.02	i	3.0%	0.0	0.98	5.0
COc1cc(-c2nnc(SCC#CCO)o2)cc(OC)c1OC	1.13	i	5.0%	6.0	1.03	9.0
O=C(COc1ncnc2ccccc12)NCCC1=CCCCC1	1.14	i	0.0%	0.0	1.03	0.0
COc1ccc(C2CC(c3cccs3)n3nc(N)nc3N2)cc1 (stereo not drawn)	2.05*	i	1.0%	3.0	0.98	0.0
COc1ccc(N2CCN(C(=O)CCNS(=O)(=O)c3ccc(Br)s3)CC2)cc1	1.03	i	2.0%	3.0	0.99	9.0
CCN(CC)S(=O)(=O)c1ccc2[nH]cc(C(=O)NCCN3CCCCCC3)c(=O)c2c1	2.92*	i	8.0%	0.0	1.06	17.0
CCOc1cc2[nH]c(=O)n(CCCCC(=O)NC3CCCCCC3)c(=O)c2cc1OCC	2.29*	i	6.0%	8.0	1.06	5.0
COc1ccc2c(c1)OC1(C)CC2C(C(=O)c2ccccc2OC)C(=O)N1 (stereo not drawn)	0.97	i	13.0%	2.0	1.02	28.0*
COCC(C)NC(=O)C1CC(c2cccc(Br)c2)=NO1 (stereo not drawn)	1.06	i	7.0%	15.0	1	6.0
COc1cc(OC)cc(C(=O)Nc2ccc(-c3nc4ccccc4o3)cc2)c1	2.17*	x	1.0%	2.0	1.12	0.0
COCCNC(=O)CN1CCN(Cc2cccc(Cl)c2)C1=O	1.01	i	2.0%	9.0	0.98	5.0
CC(C)c1nnc(NC(=O)c2cccs2)s1	1.03	i	3.0%	6.0	1.11	4.0
CCOc1ccc2oc(-c3ccccc3)c(C(=O)N3CCN(CCO)CC3)c2c1	3.37*	x	4.0%	1.0	1.02	6.0
C=CCn1c(NCc2ccc3c(c2)OCO3)nc2ccccc21	1.07	i	6.0%	0.0	1.01	17.0
O=C(N1CCOCC1)N1CCN(S(=O)(=O)N2CCCCC2)CC1	1.1	i	6.0%	8.0	1.02	9.0
CC(C)Sc1nc2c(c(=O)n1C)SC(C)C2 (stereo not drawn)	1.07	i	1.0%	0.0	1.08	4.0
CCC1(C)Cc2c(c(=O)n(-c3ccccc3)c3ncnc(N)c23)CO1 (stereo not drawn)	1.98	i	7.0%	6.0	1.05	9.0
Cc1ccc(-n2nc(-c3ccc(N)cc3)cc2N)cc1	1.06	i	3.0%	10.0	1.04	0.0
O=C(Nc1sc2c(c1C(=O)NCc1ccco1)CCCC2)c1ccc2c(c1)OCO2	2.9*	x	6.0%	15.0	1.02	6.0
Cc1occc1-c1nnc(SCC(=O)Nc2nccs2)n1CCc1ccccc1	2.11*	i	12.0%	11.0	1.03	13.0
Cc1ccc(S(=O)(=O)N2CCN(S(=O)(=O)c3ccc(C)cc3)C3OCCOC32)cc1 (stereo not drawn)	1.11	i	2.0%	7.0	1.05	0.0
CC1CC(C)CN(S(=O)(=O)c2ccc(C(=O)Nc3nnc(-c4cccs4)o3)cc2)C1 (stereo not drawn)	3.75*	x	4.0%	1.0	1.08	6.0

From PubChem BioAssay
